{
  "source": "PubChem BioAssay (NCI)",
  "note": "Where “and” joins values, the source holds several entries; their conditions need not be identical. Equal entries are not always repeated. About 83,000 compounds went through this panel and 20% of them were active in at least one assay; those are over-represented in the sample as a whole.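 Treatment: one concentration, 48 hours, 96-well format. Scoring: percent growth, with anything below 10 considered active.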 Calls of active or inactive are those of the source.",
  "data": [
    {"system": "SK-MEL-2 melanoma", "assay": "NCI-60 one-dose screen, 48 h (100 = growth as untreated, 0 = no growth, -100 = all killed)", "settings": "10 µM", "method": "(§1) Growth inhibition of the SK-MEL-2 human tumor cell line is measured as a screen for anti-cancer activity. Cells are grown in 96 well plates and exposed to the test compound for 48 hours. Compounds are tested at a single concentration, which is 10^-5 M for most compounds. The reported endpoint is percent growth (GI% or GIPRCNT), where numbers from 0 - 100% represent growth inhibition, and numbers from -100% - 0 represent cell death. For example, a value of 40 represents 60% growth inhibition. A value of 0 means no net growth occurred over the course of the experiment. A value of -40 indicates 40% of cells at the beginning of the experiment died by the end of the experiment. A value of -100 means all cells are dead at the end of the experiment.\n(§2) NCI-60 Human Tumor Cell Lines Screen was performed using the standard one-dose NCI protocol, which is described in more detail at https://dtp.cancer.gov/discovery_development/nci-60/default.htm.\n(§3) Compounds with GIPRCNT values below 10 were considered active. Activity score was based on GIPRCNT using the following formula: […]\n(§4) Score is 0 for GIPRCNT values of 100 or above, 50 for GIPRCNT values of 0, and 100 for GIPRCNT values of -100.", "values": [
      {"molecule": "COc1ccc(Cl)cc1C(=O)NCCc1ccc(S(=O)(=O)NC(=O)NC2CCCCC2)cc1", "growth": "113% (inactive)"},
      {"molecule": "CC1(C)OB(c2ccc(Cn3cc(F)c(=O)[nH]c3=O)cc2)OC1(C)C", "growth": "113% (inactive)"}
    ]},
    {"system": "SK-MEL-2 melanoma", "assay": "NCI-60 one-dose screen, 48 h (100 = growth as untreated, 0 = no growth, -100 = all killed)", "settings": "10 µM unless noted", "method": "as §1, §2, §3, §4", "values": [
      {"molecule": "CC(O)(CC(=O)CC(=O)c1ccccc1)c1ccccc1", "note": "(stereo not given)", "growth": "126% (inactive) and 110% (inactive)"},
      {"molecule": "CCN(CC)CCCC(C)Nc1ccnc2cc(Oc3ccccc3)ccc12", "note": "(stereo not given)", "growth": "115% (inactive)"},
      {"molecule": "CC1CCCc2sc3nc(NNC(=O)c4cnccn4)n(-c4ccccc4)c(=O)c3c21", "note": "(stereo not given)", "growth": "11.3% (inactive) and 25.1% (inactive)"},
      {"molecule": "S=C1SCN(Cc2ccccc2)CN1Cc1ccccc1", "growth": "85% (inactive)"},
      {"molecule": "CCN(CC)CCCC(CNc1ccnc2cc(Cl)ccc12)c1ccc(Cl)cc1", "note": "(stereo not given)", "growth": "-56.2% (active) and -67.7% (active)"},
      {"molecule": "CCN(CC)CCNc1cc(-c2cccc(OC(F)(F)F)c2)nc2ccc(N3CCCC3)cc12", "growth": "52.2% (inactive) and -30.5% (active) and 4.6% (active)"},
      {"molecule": "O=C(Nc1ccc([N+](=O)[O-])cc1Cl)c1cc(Cl)ccc1O", "growth": "-53.2% (active) and -51.7% (active)"},
      {"molecule": "Cc1ccc(-c2noc(C)n2)cc1", "growth": "120% (inactive)"},
      {"molecule": "Cc1cc(C)c(N)c(Br)c1", "growth": "96.9% (inactive) and 99.3% (inactive)"},
      {"molecule": "Cc1cc(N=Nc2ccc(C)c(N=Nc3cc(C)c(N)cc3N)c2)c(N)cc1N", "growth": "107% (inactive)"},
      {"molecule": "Nc1ccc2ccc(N)cc2c1", "growth": "68.4% (inactive)"},
      {"molecule": "CCC(C)C1(C2CCCC2)NC(=O)NC1=O", "note": "(stereo not given)", "growth": "94.2% (inactive) and 129% (inactive)"},
      {"molecule": "O=C(CN1CCOCC1)N1CCOCC1", "growth": "109% (inactive)"},
      {"molecule": "Nc1nc(SC/C=C/CCl)c2[nH]cnc2n1", "growth": "120% (inactive) and 95% (inactive)"},
      {"molecule": "O=C(/C=C\\c1ccnc2ccccc12)c1ccc([N+](=O)[O-])cc1", "growth": "83.4% (inactive) and 93.8% (inactive)"},
      {"molecule": "Oc1nc(NCCc2ccccc2)sc1/C=C1\\C=Nc2ncccc21", "growth": "-4.61% (active) and 28.8% (inactive)"},
      {"molecule": "CCCCCn1sc(=O)n(Cc2ccc(CNC(=O)C(C)c3ccc(CC(C)C)cc3)cc2)c1=O", "note": "(stereo not given)", "growth": "106% (inactive) and -18.6% (active)"},
      {"molecule": "O=C(Oc1cccc(OC(=O)c2ccccc2)c1)c1ccccc1", "growth": "93.2% (inactive)"},
      {"molecule": "CCC(=O)C(CC)c1cccc(OC)c1", "note": "(stereo not given)", "growth": "116% (inactive)"},
      {"molecule": "CCN(CC)CCC(CNc1c2ccc([N+](=O)[O-])cc2nc2cc(OC)c(OC)cc12)c1ccccc1", "note": "(stereo not given)", "growth": "-11.9% (active) and -77.5% (active)"},
      {"molecule": "O=C(CCc1ccc(O)cc1)N/N=C/c1cc(Br)ccc1O", "growth": "80.7% (inactive)"},
      {"molecule": "COc1cc(Nc2nc3ccccc3nc2NS(=O)(=O)c2ccc(NC(=O)c3ccc(C)c(OC)c3)cc2)cc(OC)c1", "growth": "45.7% (inactive)"},
      {"molecule": "OC(CSc1ccccc1)CN1CCN(c2cccc(Cl)c2)CC1", "note": "(stereo not given)", "growth": "98.3% (inactive) and 100% (inactive)"},
      {"molecule": "COc1ccc2c(=O)cc(-c3ccccc3)[nH]c2c1", "growth": "31.4% (inactive) and -8.1% (active)"},
      {"molecule": "CC(C(=O)O)n1cc(C#N)c(=O)[nH]c1=O", "note": "(stereo not given)", "growth": "120% (inactive) and 102% (inactive)"},
      {"molecule": "Cc1cc(O)c(C(C)C)cc1N", "growth": "113% (inactive) and 119% (inactive)"},
      {"molecule": "CN(C)c1ccc(C(=C2C=CC(=[N+](C)C)C=C2)c2ccccc2Cl)cc1", "growth": "-57.7% (active) and -52.4% (active)"},
      {"molecule": "CC(C)CNC(=O)c1ccccc1C(=O)NC1(C(=O)NCC(C)C)CCCC1", "growth": "103% (inactive) and 100% (inactive)"},
      {"molecule": "O=C(O)CCCCc1ccc([N+](=O)[O-])cc1", "growth": "98.9% (inactive) and 113% (inactive)"},
      {"molecule": "OC(COc1cccc2ccccc12)CN1CCN(c2ccc(Cl)cc2)CC1", "note": "(stereo not given)", "growth": "103% (inactive) and 98.8% (inactive)"},
      {"molecule": "O=C(O)CSCc1nc2ccccc2[nH]1", "growth": "105% (inactive)"},
      {"molecule": "CCOc1ccc2cc(-c3nn(CC4CCN(C)CC4)c4ncnc(N)c34)ccc2c1", "growth": "108% (inactive)"},
      {"molecule": "CN1CCN(CCC=C2c3ccccc3Sc3ccc(S(=O)(=O)N(C)C)cc32)CC1", "growth": "68.5% (inactive) and 53.7% (inactive)"},
      {"molecule": "Oc1ccccc1C=NCC1CCC(CN=Cc2ccccc2O)CC1", "note": "(stereo not given)", "growth": "12.8% (inactive)"},
      {"molecule": "Cn1c(SSc2ccc(-c3cccnc3)n2C)ccc1-c1cccnc1", "growth": "106% (inactive) and 107% (inactive)"},
      {"molecule": "Nc1ccc2[nH]c(-c3ccccc3)cc(=O)c2c1", "growth": "78.8% (inactive)"}
    ]},
    {"system": "SK-MEL-2 melanoma", "assay": "NCI-60 one-dose screen, 48 h (100 = growth as untreated, 0 = no growth, -100 = all killed)", "settings": "50 µM", "method": "as §1, §2, §3, §4", "values": [
      {"molecule": "CC1(C)OB(c2ccc(Cn3cc(F)c(=O)[nH]c3=O)cc2)OC1(C)C", "growth": "41.5% (inactive)"}
    ]},
    {"system": "SK-MEL-2 melanoma", "assay": "NCI-60 one-dose screen, 48 h (100 = growth as untreated, 0 = no growth, -100 = all killed)", "settings": "100 µM", "method": "as §1, §2, §3, §4", "values": [
      {"molecule": "COc1ccc(Cl)cc1C(=O)NCCc1ccc(S(=O)(=O)NC(=O)NC2CCCCC2)cc1", "growth": "75.8% (inactive)"}
    ]}
  ]
}
